Experimental data published in PubChem BioAssay.
Unmarked numbers belong to inactive results. No rule for the calls is given here.

target: Pantothenate synthetase (Mycobacterium tuberculosis (strain ATCC 25618 / H37Rv)) (UniProt P9WIL5); test: Coupled enzyme confirmation of inhibitors against recombinant Mtb PanC (AID 375); conditions: coupled enzyme assay; at 10 µM, hits give high values;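 also: 0% = full reaction with vehicle and 100% = no enzyme background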
Sequence (P9WIL5 whole entry, looked up): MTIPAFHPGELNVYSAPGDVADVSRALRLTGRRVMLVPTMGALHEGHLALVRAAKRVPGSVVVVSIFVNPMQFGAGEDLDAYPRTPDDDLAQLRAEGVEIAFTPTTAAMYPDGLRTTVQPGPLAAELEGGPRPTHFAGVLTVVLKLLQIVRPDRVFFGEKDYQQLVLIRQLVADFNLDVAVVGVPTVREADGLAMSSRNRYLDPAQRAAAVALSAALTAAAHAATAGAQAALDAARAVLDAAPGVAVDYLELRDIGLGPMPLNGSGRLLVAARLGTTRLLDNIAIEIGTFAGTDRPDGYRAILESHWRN

SMILES | inhibition [%]
CCN(CC)S(=O)(=O)c1ccc(S(=O)(=O)N(Cc2ccccn2)Cc2ccco2)cc1 | 11
O=C(CSc1nnc2ncccn12)N1CCCCCC1 | 0
Cc1ccc(-c2nc3ncccc3o2)cc1NC(=O)c1ccco1 | 0
CCOC(=O)N1CCN(c2c(NCCCOC(C)C)c(=O)c2=O)CC1 | 4
COc1ccc(C(NC(C)=O)c2ccc3cccnc3c2O)c(OC)c1 (centres undefined) | 0
CCOC(=O)Cc1c(C)c2c(O)cc(O)cc2oc1=O | 8
Cc1cc(C(=O)N2CCN(C(c3ccccc3)c3ccccc3)CC2)no1 | 3
COc1ccc2c(C)nc(Nc3nc(C)cc(C)n3)nc2c1 | 6
C=CCN=C1SCC(=O)N1S(=O)(=O)c1ccc(C)cc1 | 0
OCCNc1nc2ccc(Cl)cc2[nH]1 | 0
CCOc1ccc2[nH]c(O)c(NC(C)=O)c2c1 | 0
CCOc1ccc(S(=O)(=O)Nc2cccc(Cl)c2)cc1 | 1
COc1ccc(-c2[nH]nc3c2C(c2ccccc2OC(=O)N2CCOCC2)C(C#N)=C(N)O3)cc1 (centres undefined) | 5
COc1ccc(NC(=O)Cn2nnc(-c3ccccc3F)n2)cc1Cl | 0
Cc1cc(C)c2c(=O)n(CC(=O)NCCCN3CCOCC3)sc2n1 | 1
COc1cc(OC)c(C(=O)Nc2ncn[nH]2)cc1OC | 0
CCCN1CCN(C(=O)Cn2cccc2C(=O)c2ccccc2)CC1 | 0
O=C(O)CCc1cc(I)c(Oc2ccc(O)c(I)c2)c(I)c1 | 8
O=C(Nc1sc2c(c1C(=O)NCc1ccco1)CCCC2)c1ccc2c(c1)OCO2 | 1
N#CCc1nc(CSc2nc3ccccc3s2)cs1 | 7

SMILES | inhibition [%]
CCOC(=O)C(C#N)C(c1cccnc1)c1c(C)[nH][nH]c1=O (centres undefined) | 3
C=CCn1c(SCC(=O)NCC2CCCO2)nc2scc(-c3ccco3)c2c1=O (centres undefined) | 5
Cn1cnnc1SCC(=O)NCc1cccc(C(F)(F)F)c1 | 0
CCn1c(=O)n(CC(=O)NCc2ccccc2OC)c(=O)c2ccccc21 | 12
N#Cc1c(NC(=O)c2ccc(Br)o2)n(-c2ccccc2)c2nc3ccccc3nc12 | 2
Fc1ccccc1C(c1nnnn1Cc1ccc2c(c1)OCO2)N1CCN(Cc2ccccc2)CC1 (centres undefined) | 3
Cc1cc(=O)[nH]c2c1cnn2Cc1ccccc1 | 1
O=C(Nc1ccc(N2CCCCC2)cc1)c1ccc(F)cc1 | 0
COc1ccc(-c2noc(CN(C(=O)C(C)(C)C)C(C)C)n2)cc1 | 0
Cc1nnc(SCc2nnc(-c3ccccc3Br)o2)n1-c1ccccc1 | 0
COCc1nnc(NC(=O)CCCOc2ccccc2)s1 | 0
CCOC(=O)C1=C(C)NC(=O)NC1c1ccc(Br)s1 (centres undefined) | 1
CCOC(=O)N1CCC(O)(c2cc(C)c(C)cc2C)CC1 | 3
Cc1cccc(Cn2c(=O)n(Cc3ccco3)c(=O)c3ccccc32)c1 | 0
Cc1cc(C)cc(N(CC(=O)NC2CCC(C)CC2)S(=O)(=O)c2c(C)noc2C)c1 (centres undefined) | 0
COCCNC(=O)c1cc(-c2cccs2)on1 | 0
O=C(c1cccc(Cl)c1)N1CCN(Cc2ccncc2)CC1 | 0
CN(C)c1nc(N)nc(CSc2nnnn2-c2cccc3ccccc23)n1 | 0
Cc1cc(Cn2ccnc2)c(C)cc1Cn1ccnc1 | 1
